Reference: the supplement of paper PMC11732987, “Enantioselective OTUD7B fragment discovery through chemoproteomics screening and high-throughput optimisation” (Communications Chemistry, 2025)
A number with no mark means an inactive call.

Tests used:
Test in all cases: log2 ratio of Biotin-Ahx-Ub-VS probe labelling (fragment/DMSO); higher = less target engagement (more negative = stronger competition), active = hit call of the paper (q ≤ 0.05, log2 ratio ≤ -1)
Conditions in all cases: compound concentration: 200 uM; treatment time: 3 h
UniProt O00507 = target: UniProt O00507
Sequence of UniProt O00507 (O00507 whole entry, the tested form may be a part): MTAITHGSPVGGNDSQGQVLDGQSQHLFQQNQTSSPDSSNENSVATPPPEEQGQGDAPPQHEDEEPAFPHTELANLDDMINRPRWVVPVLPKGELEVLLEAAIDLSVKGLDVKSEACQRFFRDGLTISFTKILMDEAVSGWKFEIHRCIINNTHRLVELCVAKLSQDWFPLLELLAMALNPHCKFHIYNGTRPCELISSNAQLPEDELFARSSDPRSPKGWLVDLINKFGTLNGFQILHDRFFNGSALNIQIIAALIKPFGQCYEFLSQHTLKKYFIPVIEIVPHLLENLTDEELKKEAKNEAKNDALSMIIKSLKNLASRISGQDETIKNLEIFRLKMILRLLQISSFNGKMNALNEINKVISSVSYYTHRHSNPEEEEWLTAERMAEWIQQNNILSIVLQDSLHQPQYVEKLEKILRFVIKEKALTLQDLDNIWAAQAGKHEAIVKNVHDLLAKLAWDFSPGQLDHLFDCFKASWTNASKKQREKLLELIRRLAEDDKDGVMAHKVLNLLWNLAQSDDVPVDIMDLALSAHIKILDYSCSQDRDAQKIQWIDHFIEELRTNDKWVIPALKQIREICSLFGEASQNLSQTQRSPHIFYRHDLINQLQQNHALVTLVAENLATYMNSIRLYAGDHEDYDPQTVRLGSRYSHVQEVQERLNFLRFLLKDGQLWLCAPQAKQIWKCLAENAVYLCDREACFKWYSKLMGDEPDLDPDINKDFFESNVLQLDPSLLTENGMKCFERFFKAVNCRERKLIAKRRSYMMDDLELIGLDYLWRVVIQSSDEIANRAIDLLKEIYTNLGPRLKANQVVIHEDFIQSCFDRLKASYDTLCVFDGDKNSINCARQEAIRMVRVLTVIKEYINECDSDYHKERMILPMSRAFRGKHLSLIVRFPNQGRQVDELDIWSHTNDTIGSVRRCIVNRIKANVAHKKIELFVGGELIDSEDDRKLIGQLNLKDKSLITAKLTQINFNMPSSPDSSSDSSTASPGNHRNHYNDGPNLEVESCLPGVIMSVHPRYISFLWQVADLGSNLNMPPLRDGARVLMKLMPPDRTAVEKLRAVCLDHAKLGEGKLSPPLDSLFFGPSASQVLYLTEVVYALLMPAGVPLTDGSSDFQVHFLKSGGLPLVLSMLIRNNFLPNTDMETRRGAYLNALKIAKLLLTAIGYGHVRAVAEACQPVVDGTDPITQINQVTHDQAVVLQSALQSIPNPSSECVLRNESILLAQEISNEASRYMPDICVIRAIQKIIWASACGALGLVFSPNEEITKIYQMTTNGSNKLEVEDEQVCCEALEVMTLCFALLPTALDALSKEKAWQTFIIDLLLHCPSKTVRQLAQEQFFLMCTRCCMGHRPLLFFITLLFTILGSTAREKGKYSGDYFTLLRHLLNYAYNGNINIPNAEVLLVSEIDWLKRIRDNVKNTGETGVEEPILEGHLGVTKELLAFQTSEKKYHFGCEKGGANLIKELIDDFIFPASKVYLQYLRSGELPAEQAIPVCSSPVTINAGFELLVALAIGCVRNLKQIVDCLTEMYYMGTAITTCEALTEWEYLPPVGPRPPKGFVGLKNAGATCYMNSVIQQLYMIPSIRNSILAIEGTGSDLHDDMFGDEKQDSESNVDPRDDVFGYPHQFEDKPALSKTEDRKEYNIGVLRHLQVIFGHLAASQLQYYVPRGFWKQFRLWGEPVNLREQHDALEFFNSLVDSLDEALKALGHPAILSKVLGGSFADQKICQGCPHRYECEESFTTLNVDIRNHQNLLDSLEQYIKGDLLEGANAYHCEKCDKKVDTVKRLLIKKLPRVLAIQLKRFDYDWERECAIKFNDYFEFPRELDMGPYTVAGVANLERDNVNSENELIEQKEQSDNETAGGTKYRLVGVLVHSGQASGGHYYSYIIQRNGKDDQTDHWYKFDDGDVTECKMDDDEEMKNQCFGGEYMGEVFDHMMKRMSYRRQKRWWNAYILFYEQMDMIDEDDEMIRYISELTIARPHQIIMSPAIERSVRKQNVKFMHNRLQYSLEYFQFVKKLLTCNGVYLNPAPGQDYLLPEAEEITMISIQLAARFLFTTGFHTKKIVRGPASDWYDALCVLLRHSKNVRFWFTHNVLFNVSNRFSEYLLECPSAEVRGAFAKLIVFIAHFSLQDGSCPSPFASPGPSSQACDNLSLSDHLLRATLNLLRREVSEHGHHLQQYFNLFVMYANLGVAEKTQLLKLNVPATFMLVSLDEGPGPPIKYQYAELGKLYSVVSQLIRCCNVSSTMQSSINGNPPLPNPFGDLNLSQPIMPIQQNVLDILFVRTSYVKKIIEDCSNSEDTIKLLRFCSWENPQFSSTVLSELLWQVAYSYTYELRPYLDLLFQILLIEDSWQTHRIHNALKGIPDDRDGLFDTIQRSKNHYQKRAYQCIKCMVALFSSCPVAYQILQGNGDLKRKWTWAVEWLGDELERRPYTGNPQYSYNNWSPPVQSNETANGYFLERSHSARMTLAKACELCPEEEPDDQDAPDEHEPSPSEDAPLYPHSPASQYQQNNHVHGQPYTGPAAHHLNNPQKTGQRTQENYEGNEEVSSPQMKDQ
Procedure, shortened: (§1)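 Triplicate samples of HEK293T lysate, 495 µg each, received fragment at 200 µM or vehicle for 3 h, followed by Biotin-Ahx-Ub-VS (0.5 µM final) for 1 h. After NeutrAvidin enrichment of labelled DUBs and LysC/trypsin digestion, peptides were run by diaPASEF LC-MS/MS. The values are average log2 fragment/vehicle ratios from global-median-normalised Spectronaut label-free quantities, tested by unpaired t-test on proteins having ≥2 unique peptides.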

UniProt P51784 = target: UniProt P51784
Sequence of UniProt P51784 (P51784 whole entry): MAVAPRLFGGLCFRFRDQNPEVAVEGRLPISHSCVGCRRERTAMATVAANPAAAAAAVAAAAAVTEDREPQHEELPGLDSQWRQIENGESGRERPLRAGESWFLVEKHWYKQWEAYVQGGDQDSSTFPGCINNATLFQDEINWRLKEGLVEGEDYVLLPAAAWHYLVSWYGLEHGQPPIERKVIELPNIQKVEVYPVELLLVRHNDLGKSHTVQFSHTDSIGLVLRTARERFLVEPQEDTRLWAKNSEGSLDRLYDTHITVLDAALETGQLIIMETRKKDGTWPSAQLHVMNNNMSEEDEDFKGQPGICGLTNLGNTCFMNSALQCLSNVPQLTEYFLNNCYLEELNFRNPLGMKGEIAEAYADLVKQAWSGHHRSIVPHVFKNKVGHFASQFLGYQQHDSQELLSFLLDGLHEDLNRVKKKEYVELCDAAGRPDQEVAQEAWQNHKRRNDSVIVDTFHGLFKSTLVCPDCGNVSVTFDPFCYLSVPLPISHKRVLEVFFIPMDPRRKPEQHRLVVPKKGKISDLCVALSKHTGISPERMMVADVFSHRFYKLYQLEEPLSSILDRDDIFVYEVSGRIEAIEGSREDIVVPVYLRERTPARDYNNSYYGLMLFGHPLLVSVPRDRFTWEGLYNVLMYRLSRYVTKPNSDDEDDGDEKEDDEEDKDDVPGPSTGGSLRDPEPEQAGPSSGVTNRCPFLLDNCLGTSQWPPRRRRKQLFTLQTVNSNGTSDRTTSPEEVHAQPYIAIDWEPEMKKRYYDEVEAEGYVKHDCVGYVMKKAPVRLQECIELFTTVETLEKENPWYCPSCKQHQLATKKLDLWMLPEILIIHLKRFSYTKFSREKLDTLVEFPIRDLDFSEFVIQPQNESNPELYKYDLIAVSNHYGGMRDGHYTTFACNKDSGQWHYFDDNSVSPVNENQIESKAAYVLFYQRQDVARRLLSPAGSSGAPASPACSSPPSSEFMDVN
Procedure, shortened: as §1

UniProt Q5T2D3 = target: T1, UniProt Q5T2D3
T1 sequence (whole entry): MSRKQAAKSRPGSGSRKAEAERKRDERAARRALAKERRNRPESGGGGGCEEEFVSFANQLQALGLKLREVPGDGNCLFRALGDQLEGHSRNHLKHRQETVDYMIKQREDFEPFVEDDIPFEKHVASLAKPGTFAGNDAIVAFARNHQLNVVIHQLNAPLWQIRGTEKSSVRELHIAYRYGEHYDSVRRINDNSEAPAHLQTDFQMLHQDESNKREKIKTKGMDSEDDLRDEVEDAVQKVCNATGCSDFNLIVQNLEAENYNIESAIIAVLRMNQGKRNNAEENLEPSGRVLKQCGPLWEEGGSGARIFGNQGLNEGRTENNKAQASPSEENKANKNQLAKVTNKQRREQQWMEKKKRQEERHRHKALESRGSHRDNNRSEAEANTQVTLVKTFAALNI
Procedure, shortened: as §1

UniProt Q8TE49 = target: T2, UniProt Q8TE49
T2 sequence (whole entry): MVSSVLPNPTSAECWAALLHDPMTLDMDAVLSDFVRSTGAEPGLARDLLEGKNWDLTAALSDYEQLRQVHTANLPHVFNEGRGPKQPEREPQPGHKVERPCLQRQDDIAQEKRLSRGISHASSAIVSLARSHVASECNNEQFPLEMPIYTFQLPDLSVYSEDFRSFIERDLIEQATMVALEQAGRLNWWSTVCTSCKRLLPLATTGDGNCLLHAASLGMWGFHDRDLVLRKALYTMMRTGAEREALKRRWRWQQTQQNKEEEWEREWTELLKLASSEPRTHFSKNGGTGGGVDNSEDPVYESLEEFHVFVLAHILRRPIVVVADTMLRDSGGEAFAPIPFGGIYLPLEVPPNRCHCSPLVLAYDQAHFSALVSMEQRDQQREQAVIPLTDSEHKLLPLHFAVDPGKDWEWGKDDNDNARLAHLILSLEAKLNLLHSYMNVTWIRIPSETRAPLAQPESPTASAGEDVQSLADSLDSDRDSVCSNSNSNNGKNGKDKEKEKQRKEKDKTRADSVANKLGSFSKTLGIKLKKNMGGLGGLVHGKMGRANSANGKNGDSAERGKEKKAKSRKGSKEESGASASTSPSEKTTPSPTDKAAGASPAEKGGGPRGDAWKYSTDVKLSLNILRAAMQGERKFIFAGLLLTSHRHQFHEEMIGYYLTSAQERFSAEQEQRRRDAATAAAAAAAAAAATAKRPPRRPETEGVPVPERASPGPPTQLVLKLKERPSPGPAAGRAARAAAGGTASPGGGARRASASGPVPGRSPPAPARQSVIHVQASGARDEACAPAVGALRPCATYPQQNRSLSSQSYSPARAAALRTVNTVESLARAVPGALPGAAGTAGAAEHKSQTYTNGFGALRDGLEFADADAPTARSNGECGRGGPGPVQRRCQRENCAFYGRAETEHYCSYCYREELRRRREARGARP
Procedure, shortened: as §1

UniProt Q9P2H5 = target: T3, UniProt Q9P2H5
T3 sequence (whole entry): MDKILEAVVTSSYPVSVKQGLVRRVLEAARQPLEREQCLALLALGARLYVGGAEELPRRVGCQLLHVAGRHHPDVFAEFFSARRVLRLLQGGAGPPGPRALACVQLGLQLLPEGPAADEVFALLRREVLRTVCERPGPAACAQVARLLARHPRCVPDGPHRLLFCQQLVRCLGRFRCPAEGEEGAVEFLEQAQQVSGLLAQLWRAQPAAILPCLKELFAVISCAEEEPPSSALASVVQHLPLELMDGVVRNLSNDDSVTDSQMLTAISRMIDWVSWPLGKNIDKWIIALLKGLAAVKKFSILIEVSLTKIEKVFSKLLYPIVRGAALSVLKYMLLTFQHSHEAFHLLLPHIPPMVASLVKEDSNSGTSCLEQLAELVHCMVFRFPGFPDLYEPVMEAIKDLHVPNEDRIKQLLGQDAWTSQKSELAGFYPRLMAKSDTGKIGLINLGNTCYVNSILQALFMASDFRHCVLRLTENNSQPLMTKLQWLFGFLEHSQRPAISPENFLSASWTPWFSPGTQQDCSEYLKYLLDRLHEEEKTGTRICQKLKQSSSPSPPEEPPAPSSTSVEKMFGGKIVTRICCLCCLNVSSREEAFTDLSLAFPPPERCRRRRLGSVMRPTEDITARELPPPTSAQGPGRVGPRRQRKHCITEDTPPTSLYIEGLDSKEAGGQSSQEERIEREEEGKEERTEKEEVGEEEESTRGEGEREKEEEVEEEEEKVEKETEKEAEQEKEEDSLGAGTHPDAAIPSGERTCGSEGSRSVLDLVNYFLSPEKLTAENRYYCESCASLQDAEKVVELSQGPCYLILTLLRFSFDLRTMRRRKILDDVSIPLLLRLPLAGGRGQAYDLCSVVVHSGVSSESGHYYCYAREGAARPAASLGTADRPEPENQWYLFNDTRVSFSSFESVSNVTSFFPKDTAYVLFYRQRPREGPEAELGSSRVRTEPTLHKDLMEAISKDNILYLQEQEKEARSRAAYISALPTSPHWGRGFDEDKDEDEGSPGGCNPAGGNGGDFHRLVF
Procedure, shortened: as §1

UniProt Q9UGI0 = target: T4, UniProt Q9UGI0
T4 sequence (whole entry): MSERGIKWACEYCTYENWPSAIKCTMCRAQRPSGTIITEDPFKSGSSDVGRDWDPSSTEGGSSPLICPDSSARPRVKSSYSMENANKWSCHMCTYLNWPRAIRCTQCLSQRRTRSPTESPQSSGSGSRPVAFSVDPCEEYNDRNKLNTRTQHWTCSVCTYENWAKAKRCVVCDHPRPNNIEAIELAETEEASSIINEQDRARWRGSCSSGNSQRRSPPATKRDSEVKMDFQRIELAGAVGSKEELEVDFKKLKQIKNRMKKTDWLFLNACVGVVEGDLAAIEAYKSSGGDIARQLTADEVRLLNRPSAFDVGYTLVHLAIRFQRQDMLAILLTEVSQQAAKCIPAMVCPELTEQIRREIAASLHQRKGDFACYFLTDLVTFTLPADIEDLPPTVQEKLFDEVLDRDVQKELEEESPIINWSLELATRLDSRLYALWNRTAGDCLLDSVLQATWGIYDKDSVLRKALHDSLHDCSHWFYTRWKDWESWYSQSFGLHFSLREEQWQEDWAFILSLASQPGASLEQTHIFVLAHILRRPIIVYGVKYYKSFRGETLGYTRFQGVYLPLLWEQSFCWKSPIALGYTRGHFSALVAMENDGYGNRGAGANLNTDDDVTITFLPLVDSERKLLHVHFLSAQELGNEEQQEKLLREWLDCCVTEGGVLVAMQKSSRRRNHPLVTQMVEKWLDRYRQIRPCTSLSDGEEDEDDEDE
Procedure, shortened: as §1

YOD1 = target: T5, YOD1 (UniProt Q5VVQ6)
T5 sequence (whole entry): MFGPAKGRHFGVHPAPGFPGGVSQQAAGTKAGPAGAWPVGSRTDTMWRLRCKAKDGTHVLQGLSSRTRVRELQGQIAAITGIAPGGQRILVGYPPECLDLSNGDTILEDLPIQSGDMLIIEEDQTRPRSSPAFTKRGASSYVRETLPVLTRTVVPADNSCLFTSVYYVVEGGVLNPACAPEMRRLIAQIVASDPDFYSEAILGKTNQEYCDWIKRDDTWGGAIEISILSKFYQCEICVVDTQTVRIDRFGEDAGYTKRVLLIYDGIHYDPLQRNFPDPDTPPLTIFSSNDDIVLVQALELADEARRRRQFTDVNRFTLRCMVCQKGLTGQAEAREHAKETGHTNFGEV
Procedure, shortened: as §1

| SMILES | log2 ratio of Biotin-Ahx-Ub-VS probe labelling (UniProt O00507) | log2 ratio of Biotin-Ahx-Ub-VS probe labelling (UniProt P51784) | log2 ratio of Biotin-Ahx-Ub-VS probe labelling (UniProt Q5T2D3) | log2 ratio of Biotin-Ahx-Ub-VS probe labelling (UniProt Q8TE49) | log2 ratio of Biotin-Ahx-Ub-VS probe labelling (UniProt Q9P2H5) | log2 ratio of Biotin-Ahx-Ub-VS probe labelling (UniProt Q9UGI0) | log2 ratio of Biotin-Ahx-Ub-VS probe labelling (YOD1) |
| --- | --- | --- | --- | --- | --- | --- | --- |
| Cc1cc(C(=O)NC2CCN(C(=O)CCl)CC2)no1 | -0.438 | -0.169 | -0.252 | -0.394 | 0.0224 | -0.0524 | -0.256 |
| O=C(CCl)N1CCC(c2nc3ccccc3o2)CC1 | -0.57 | -0.0526 | -0.14 | -0.625 | -0.191 | -0.567 | -0.217 |
| O=C(CCl)Nc1cc2c(cc1Cl)OCCCO2 | 0.443 | 0.0196 | 0.0208 | -0.506 | -0.0168 | -0.0467 | 0.361 |
| O=C(CCl)N1CCC(C(O)c2ccc(F)cc2)CC1 (stereo unspecified) | -0.0622 | 0.5 | -0.0566 | -0.301 | 0.167 | -0.181 | -0.00174 |
| Cl.O=C(CCl)N1CC(c2ccc(Br)cn2)C1 | -0.573 | -0.0636 | -0.282 | -0.974 | -0.175 | -0.897 | -0.229 |
| CCN(C(=O)CCl)C1CCS(=O)(=O)C1 (stereo unspecified) | 0.545 | -0.0519 | 0.00795 | -0.222 | -0.211 | -0.289 | 0.133 |
| COc1cccc(CN(C)C(=O)CCl)c1 | -0.462 | -0.179 | -0.0411 | -0.149 | 0.258 | -1.23 (active) | 0.0172 |
| O=C(CCl)N1CCC(OCc2ccccc2F)CC1 | -0.226 | 0.146 | -0.173 | -0.355 | 0.097 | -0.394 | 0.135 |
| O=C(CCl)NCCc1ccc(F)cc1 | -0.114 | 0.00457 | 0.0738 | -0.0633 | 0.297 | -0.491 | 0.0794 |
| Cl.O=C(CCl)N1CCC(Cc2nccs2)C1 (stereo unspecified) | -0.185 | 0.0118 | -0.239 | -0.308 | -0.239 | -0.507 | -0.104 |
| O=C(CCl)Nc1cc(Cl)ccc1-n1cncn1 | -1.06 (active) | -0.871 | -0.95 | -1.44 (active) | -0.954 | -1.05 (active) | -1.12 (active) |
| O=C(CCl)NCC(=O)N1CCCC1 | -0.0296 | 0.172 | -0.355 | -0.471 | -0.207 | -0.151 | -0.225 |
| O=C(CCl)N1CCN(C(=O)N2CCCCC2)CC1 | -1.18 (active) | -0.772 | -0.618 | -0.968 | -0.897 | -1.27 (active) | -0.827 |
